Sampled rows, rich in hits. Any-hit rate of the full collection: about 5.3%.
BAZ2B block: inhibitors of human BAZ2B bromodomain | Q9UIF8 | Potency, µM (highest dose often 114 µM), for the others: at the top dose activity change, negative = inhibition, hits mostly inhibitors | hit rate 4.4% among 360,000 | AlphaScreen BAZ2B-H3K14Ac peptide displacement; note: potency is the fitted concentration of half-maximal effect; % is set by controls: 0 for no effect and ±100 for the full control effect; nearly all actives have a fitted effect of over 60% in size
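Compounds, titrated to a top concentration of 110 uM, were incubated 30 min at room temperature with preformed BAZ2B/acetyl-K14 H3 peptide complex (50 nM each). Proximity signal was measured by AlphaScreen after 20 min with beads.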
Six1-Eya2 inh: Six1/Eya2 interaction inhibition; AlphaScreen GST-Six1/His-Eya2 binding, biochemical; stronger effect = lower value; activity change, % (test concentration not listed); AID 651725; hit rate 0.56% among 360,000; Q15475+O00167; in the data active = activity change below about -65%; inconclusive = mostly about -30% to -63%; note: % is set by controls: 0 for no effect and ±100 for the full control effect
Target sequence (O00167 whole entry, looked up): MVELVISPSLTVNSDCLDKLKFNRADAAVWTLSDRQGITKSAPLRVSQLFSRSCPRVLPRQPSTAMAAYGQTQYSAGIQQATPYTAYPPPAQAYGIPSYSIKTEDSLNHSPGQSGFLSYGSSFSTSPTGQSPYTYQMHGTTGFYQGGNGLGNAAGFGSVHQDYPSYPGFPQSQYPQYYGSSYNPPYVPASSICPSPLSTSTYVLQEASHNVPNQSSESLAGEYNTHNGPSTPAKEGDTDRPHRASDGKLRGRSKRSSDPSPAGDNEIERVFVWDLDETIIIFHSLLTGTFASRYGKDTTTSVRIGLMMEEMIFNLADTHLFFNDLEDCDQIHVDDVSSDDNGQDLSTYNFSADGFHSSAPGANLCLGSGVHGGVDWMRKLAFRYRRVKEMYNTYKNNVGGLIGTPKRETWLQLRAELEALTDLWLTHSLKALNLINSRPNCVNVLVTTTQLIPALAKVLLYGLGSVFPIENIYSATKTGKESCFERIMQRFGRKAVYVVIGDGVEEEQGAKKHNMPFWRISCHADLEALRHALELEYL
Target sequence (Q15475 whole entry, looked up): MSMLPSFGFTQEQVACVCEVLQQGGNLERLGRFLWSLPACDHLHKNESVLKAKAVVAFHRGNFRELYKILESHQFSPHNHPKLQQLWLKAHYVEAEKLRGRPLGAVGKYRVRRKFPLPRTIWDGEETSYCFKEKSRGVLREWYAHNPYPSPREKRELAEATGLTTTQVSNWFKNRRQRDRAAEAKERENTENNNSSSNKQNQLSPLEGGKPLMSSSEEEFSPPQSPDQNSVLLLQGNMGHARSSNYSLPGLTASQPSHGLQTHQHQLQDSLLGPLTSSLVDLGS
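Homogeneous AlphaScreen proximity assay pairing GST-Six1 with His-tagged Eya2 (added as 5X mix: 250 nM and 500 nM) in 50 mM Tris pH 8.0, 300 mM NaCl, 1 mM TCEP. Glutathione donor and nickel acceptor beads; 1 h, 37 °C, dark.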
HP1b chromo inh: HP1-beta chromodomain-methylated histone interaction inhibition | P83916 | AlphaScreen HP1-beta / biotin-H3K9me3 peptide binding | Potency, µM (series often up to 114 µM), inactives show at the top dose activity change, negative = inhibition, hits mostly inhibitors | hit rate 0.56% among 390,000 | AID 540317; note: potency is the fitted concentration of half-maximal effect; nearly all actives have a fitted effect of over 70% in size
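HP1-beta protein (50 nM final) preincubated 30 min at room temperature with biotinylated H3(1-18)K9me3 peptide (50 nM) in PBS pH 7.4, 0.01% Tween-20, then compound added for 30 min. AlphaScreen streptavidin donor/nickel chelate acceptor beads (10 ug/mL final), 30 min dark, luminescence read.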
CtBP-E1A blk: blocks the CtBP interaction with E1A | AlphaScreen GST-E1A/His-CtBP binding, 1536-well; stronger effect = lower value | activity change, % (test concentration not listed) | hit rate 0.49% among 340,000; in the data active = activity change below about -65%; inconclusive = mostly about -30% to -63%; note: % is set by controls: 0 for no effect and ±100 for the full control effect
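In 5 uL wells, 23 nL compound meets equimolar GST-E1A and His-CtBP (5X stock 125 nM each) for 2 h, 37 °C. Beads (5X, 50 ug/mL) then 1 h, 37 °C, dark.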
JMJD2A Tudor inh: JMJD2A Tudor domain (human) inhibition; O75164; AlphaScreen JMJD2A-Tudor / H3K4me3 peptide binding; Potency, µM (series often up to 114 µM), inactives show at the highest dose activity change, negative = inhibition, most hits filed as inhibitors; hit rate 4.4% among 390,000; AID 504339; note: potency is the fitted concentration of half-maximal effect; % is set by controls: 0 for no effect and ±100 for the full control effect; nearly all actives have a fitted effect of over 50% in size
TDP1 inh: blocks human tyrosyl-DNA phosphodiesterase 1. Q9NUW8. recombinant TDP1, AlphaScreen DNA substrate cleavage. Potency, µM (top dose mostly 130 µM), for the others: at the highest dose activity change, negative = inhibition, hits mostly inhibitors. hit rate 0.28% among 350,000. AID 485290; note: potency is the fitted concentration of half-maximal effect; % is set by controls: 0 for no effect and ±100 for the full control effect; nearly all actives have a fitted effect of over 40% in size
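Steps: enzyme plus compound, 15 min RT; add biotin/phosphotyrosine-FITC oligonucleotide (15 nM final), react 5 min; add donor/acceptor beads (10 ug/ml final), 10 min; read AlphaScreen. Tdp1 at 1 nM final.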
* = called active by the depositor; [ ] = dose if it differs, or a comment. Unless noted, calls come from the whole dose curve; as a rule, active = well fitted inhibition curve with a large enough effect; inconclusive = small, poorly fitted or top-dose-only effect; inactive = no such curve, though single readings can be large or run the other way.

Screening O=[N+]([O-])c1ccc(CN2CCCCCC2)s1 returned BAZ2B block 40µM*, Six1-Eya2 inh -13, HP1b chromo inh 3.2µM*, CtBP-E1A blk -9, JMJD2A Tudor inh 20µM* and TDP1 inh inconclusive.
For CCc1nnc(NS(=O)(=O)c2ccc(NC(=S)Nc3ccc(F)cc3)cc2)s1 the results were BAZ2B block 1%, Six1-Eya2 inh -4, HP1b chromo inh 13%, CtBP-E1A blk 4, JMJD2A Tudor inh -34% and TDP1 inh 0%.
For CCOC(=O)c1c(S(=O)(=O)N2CCCC(C(=O)Nc3cccc(Cl)c3)C2)c(C)n(C)c1C (stereo not drawn) the results were BAZ2B block -2%, HP1b chromo inh 4%, JMJD2A Tudor inh -31% and TDP1 inh 0%.
Screening Cc1ccc(C(C)C)cc1OCC(=O)Nc1ccc(N2CCCCC2)cc1 returned BAZ2B block 28µM*, Six1-Eya2 inh inconclusive, HP1b chromo inh inconclusive, CtBP-E1A blk -20, JMJD2A Tudor inh inconclusive and TDP1 inh -4%.
`CCn1ccnc1CNCc1ccc(OCC(O)CN(C)Cc2ccccc2)cc1` (stereo not drawn) gave BAZ2B block inconclusive, Six1-Eya2 inh -2, HP1b chromo inh 8% and JMJD2A Tudor inh inconclusive.
Screening C/C(=N\Nc1ccccn1)c1ccc(S(=O)(=O)NCc2ccco2)cc1 returned BAZ2B block 50µM*, Six1-Eya2 inh -21, HP1b chromo inh inconclusive, CtBP-E1A blk -23, JMJD2A Tudor inh -30%[57.1 µM] and TDP1 inh 7%.
Screening Cc1ccc(N/C(=C\C(=O)c2ccccc2)C(=O)O)cc1 returned BAZ2B block 56µM*, Six1-Eya2 inh -8, HP1b chromo inh 6%, CtBP-E1A blk 0, JMJD2A Tudor inh inconclusive and TDP1 inh 2%.
`Cc1ccc(S(=O)(=O)N2CCCOC2CNC(=O)C(=O)NCCCn2ccnc2)cc1` (stereo not drawn) gave BAZ2B block 50µM*, Six1-Eya2 inh -25, HP1b chromo inh 21%, CtBP-E1A blk -16, JMJD2A Tudor inh -23% and TDP1 inh 0%.
`C/C(=N\N=C1\NC(=O)CC(C(=O)O)S1)c1ccc(F)cc1` (stereo not drawn) gave BAZ2B block -21%, Six1-Eya2 inh 15, HP1b chromo inh 32%, CtBP-E1A blk 3, JMJD2A Tudor inh -20% and TDP1 inh -2%.
Screening O=C(CSc1ccc2nc(-c3ccccc3)cn2n1)Nc1cccc(F)c1 returned BAZ2B block 15%, HP1b chromo inh 35%[57 µM], JMJD2A Tudor inh 28% and TDP1 inh 5%.
For O=c1c2ccccc2nc2ccc(NCc3ccco3)nn12 the results were BAZ2B block inconclusive, Six1-Eya2 inh -69*, HP1b chromo inh -10%, CtBP-E1A blk -81*, JMJD2A Tudor inh -33% and TDP1 inh 50µM*.
Screening COc1ccc(C(=O)N2CCN(c3nc4c(OC)cccc4s3)CC2)cc1OC returned BAZ2B block -8%, HP1b chromo inh 19%, JMJD2A Tudor inh -8% and TDP1 inh 0%.
`O=C(NCCc1ccccc1)c1ccc(Cn2c(SCc3ccccc3F)nc3cccnc32)cc1` gave BAZ2B block 10%, HP1b chromo inh 49%, JMJD2A Tudor inh -26% and TDP1 inh 9%.
O=S(=O)(c1ccc(F)cc1)N1CCN(Cc2cc3c(cc2Br)OCCO3)CC1 was read as BAZ2B block 1%, Six1-Eya2 inh -10, HP1b chromo inh 47%, CtBP-E1A blk 0, JMJD2A Tudor inh -2% and TDP1 inh 0%.
Screening Cc1cc(C)c2sc(N3CCN(C(=O)c4ccc(N(C)C)cc4)CC3)nc2c1 returned BAZ2B block 20µM*, HP1b chromo inh inconclusive, JMJD2A Tudor inh 40µM* and TDP1 inh 8%.
`CCOC(=O)[C@H]1[C@H]2COc3ccc(Br)cc3[C@@H]2N2C(=O)CN(Cc3ccco3)C(=O)[C@@]12C` gave BAZ2B block 50µM*, Six1-Eya2 inh -12, HP1b chromo inh 9%, CtBP-E1A blk -6, JMJD2A Tudor inh inconclusive and TDP1 inh 3%.
`CCN(CC)c1ccc(CNCc2cccs2)cc1` gave BAZ2B block 50µM*, Six1-Eya2 inh -28, HP1b chromo inh -1%, CtBP-E1A blk -17, JMJD2A Tudor inh inconclusive and TDP1 inh 5%.
CN(C)c1ccc(Cc2cc3c(O)ccc(O)c3cc(Cc3ccc(N(C)C)cc3)c2=O)cc1 was read as Six1-Eya2 inh inconclusive, HP1b chromo inh inconclusive, CtBP-E1A blk -5 and JMJD2A Tudor inh 3.2µM*.
`Cc1ccc(NC(=O)CN2C(=O)S/C(=C/c3ccc(O)c([N+](=O)[O-])c3)C2=O)cc1C` gave BAZ2B block 14µM*, Six1-Eya2 inh inconclusive, HP1b chromo inh inconclusive, CtBP-E1A blk -5, JMJD2A Tudor inh 22µM* and TDP1 inh 79µM*.
`CN(C)CCOc1ccccc1-c1ccccc1` gave BAZ2B block 25µM*, Six1-Eya2 inh 0, HP1b chromo inh inconclusive, CtBP-E1A blk 2, JMJD2A Tudor inh 0.89µM* and TDP1 inh -5%.
For CCS(=O)(=O)N1CCN(Cc2ccc([N+](=O)[O-])cc2)CC1 the results were BAZ2B block 50µM*, Six1-Eya2 inh 18, HP1b chromo inh inconclusive, CtBP-E1A blk 3, JMJD2A Tudor inh 5.6µM* and TDP1 inh 0%.
Cc1ccc(NC(=O)c2ncoc2-c2ccco2)cc1Cl was read as BAZ2B block -20%, HP1b chromo inh 9%, JMJD2A Tudor inh 12% and TDP1 inh 1%.
Screening Nc1nnc(CC(=O)N/N=C\c2cc([N+](=O)[O-])ccc2O)s1 returned BAZ2B block 28µM*, Six1-Eya2 inh -92*, HP1b chromo inh 29%, CtBP-E1A blk -91*, JMJD2A Tudor inh inconclusive and TDP1 inh 8%.
`CC(=O)c1ccc(N=Nc2c(C)[nH]n(-c3ccccc3)c2=O)cc1` gave BAZ2B block 32µM*, Six1-Eya2 inh inconclusive, HP1b chromo inh inconclusive and JMJD2A Tudor inh inconclusive.
Cc1c(P(=S)(c2ccccc2)c2ccccc2)c2ccccc2n1CCc1ccccc1 was read as JMJD2A Tudor inh -22% and TDP1 inh 0%.
For CCN(Cc1nc(-c2ccc(OC)cc2)oc1C)S(=O)(=O)c1ccc(C)cc1 the results were BAZ2B block inconclusive, HP1b chromo inh inconclusive, JMJD2A Tudor inh 11% and TDP1 inh -4%.
